# Measurements: PubChem BioAssay (NCATS)
# Records with an inconclusive call do not appear. Entries that show only a call come without a potency. Unmarked numbers belong to inactive results. Activity calls are given as the source filed them. Calls follow the shape of the dose curve; as a rule, active = well fitted curve in the direction sought with a large enough effect; inconclusive = small, poorly fitted or top-dose-only effect, or another doubt; inactive = no such curve, though single readings can be large; an effect the other way counts as inactive or inconclusive.
# How the values were obtained:
# [1] = biological target: Cellular tumor antigen p53 (Homo sapiens) (UniProt P04637); experiment: Primary qHTS for small molecule compounds that upregulate eGFP-tagged delta133p53alpha (in N-terminal) cells. (AID 2060322); conditions: NCI-H358 eGFP-delta133p53alpha fluorescence, 24 h; activation: hits give high values; also: nearly all actives have a fitted effect of over 75% in size; also: potency is read from the fitted curve at half-maximal effect; as to activation: series mostly up to about 56 µM
# How it was run: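 NCI-H358 cells pre-induced 24 h with 10 ng/ml doxycycline to express N-terminal eGFP-delta133p53alpha, then dosed 24 h at 37C without doxycycline; fixed, Hoechst-stained, GFP intensity by laser scanning cytometry, normalized to DMSO (0%) and 57.5 uM 5-azacytidine (100%).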
# [2] = biological target: Aldehyde dehydrogenase, mitochondrial (Homo sapiens) (UniProt P05091); experiment: qHTS for Inhibitors of the Aldehyde Dehydrogenase Family (ALDH2) Primary screen (AID 2061308); also: nearly all actives have a fitted effect of over 55% in size
# [3] = biological target: Retinaldehyde dehydrogenase 3 (Homo sapiens) (UniProt P47895); experiment: qHTS for Inhibitors of the Aldehyde Dehydrogenase Family (ALDH1A3) Primary screen (AID 2061315)
# Chain of Cellular tumor antigen p53 (Homo sapiens) (P04637 whole entry, looked up): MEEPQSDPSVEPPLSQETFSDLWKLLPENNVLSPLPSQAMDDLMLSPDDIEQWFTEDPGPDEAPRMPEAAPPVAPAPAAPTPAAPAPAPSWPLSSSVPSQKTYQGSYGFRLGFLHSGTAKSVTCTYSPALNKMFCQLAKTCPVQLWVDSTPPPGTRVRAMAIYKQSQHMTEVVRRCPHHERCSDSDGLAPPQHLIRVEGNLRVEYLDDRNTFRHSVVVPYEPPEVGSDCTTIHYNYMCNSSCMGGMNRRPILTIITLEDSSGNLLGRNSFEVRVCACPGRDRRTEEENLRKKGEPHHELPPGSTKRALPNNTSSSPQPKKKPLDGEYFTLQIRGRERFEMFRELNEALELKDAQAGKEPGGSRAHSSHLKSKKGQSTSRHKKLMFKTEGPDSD
SMILES,Potency [1],Potency [2],Potency [3],activation [1] [%],"activity change, negative = inhibition [2]","activity change, negative = inhibition [3]"
COc1cc(NC(=O)c2cccc(-n3cc(NC(=O)Nc4cccc(C)c4)cn3)c2)cc(OC)c1OC,23.9 µM (active),inactive,inactive,,,
O=S(=O)(Nc1ccc(C(O)(C(F)(F)F)C(F)(F)F)cc1)c1cccs1,,inactive,inactive,-12.3,,
C=C1[C@H]2CC[C@]3(O)[C@@](CC[C@@H]4[C@](C)(C(=O)O)CCC[C@]43C)(C2)[C@H]1OC(=O)/C(C)=C\C,,inactive,inactive,15.2,,
C/C=C/[C@@H]1C=C[C@@H]2C[C@H](C)CC[C@H]2[C@]1(C)/C(O)=C1/C(=O)[C@@H](CO)N(C)C1=O,,inactive,inactive,6.87,,
Nc1nc(Cl)nc2c1ncn2C1OC(CO)C(O)C1F (stereo unspecified),,inactive,inactive,0,,
CC(=O)N1c2ccccc2C2(O)CC3C(=O)NC(CC(C)C)C(=O)N3C12 (stereo unspecified),,inactive,inactive,-32.8,,
C[C@H]1CC[C@@]2(OC1)O[C@H]1CC3C4CC[C@H]5C[C@@H](O)[C@H](O)C[C@]5(C)C4=CC(=O)[C@]3(C)[C@H]1[C@@H]2C (stereo partly specified),,inactive,inactive,14.3,,
Nc1ncnc2c1ncn2[C@H]1O[C@@H](C(=O)N2CCN(CC(=O)Nc3cccc4c3CNC4=O)CC2)[C@H](O)[C@@H]1O,,inactive,inactive,-24.3,,
C[C@@H]1O[C@@H](O[C@H]2[C@H](O[C@H]3[C@H](O[C@H]4CC[C@@]5(C)C(CC[C@]6(C)C5CC=C5[C@@H]7CC(C)(C)CC[C@]7(C(=O)O[C@@H]7O[C@H](CO)[C@@H](O[C@@H]8O[C@@H](C)[C@H](O)[C@@H](O)[C@H]8O)[C@H](O)[C@H]7O)CC[C@]56C)C4(C)C)OC[C@H](O)[C@@H]3O)O[C@H](CO)[C@@H](O)[C@@H]2O)[C@H](O)[C@H](O)[C@H]1O (stereo partly specified),,,,7.14,3.25% [at 11.2 µM],-3.58% [at 11.2 µM]
C=C(C)C1CC2(CO)C(=CC1=O)CCC(O)C2C (stereo unspecified),,inactive,inactive,-4.58,,
C/C=C(\C)C(=O)O[C@H]1C=CC(=O)O[C@H]1/C=C/[C@H](O)[C@@H](C)O,21.3 µM (active),inactive,inactive,,,
CC(C)CCC1(O)C(=O)C(C)(C)C(O[C@@H]2O[C@H](CO)[C@@H](O)[C@H](O)[C@H]2O)C(C)(C)C1O (stereo partly specified),,inactive,inactive,12.5,,
